# Shown is part of a subset that was picked to be rich in hits.
# CBX7 inh – CBX7 chromodomain binding inhibitors, primary screen, biochemical, AlphaScreen; Chromobox protein homolog 7 (Homo sapiens), O95931; AlphaScreen His6-CBX7 / biotin-H3K27me3 peptide binding; hits give low values; normalised signal (fraction of DMSO) (no concentration beside the values); hit rate 1.1% among 66,000; AID 1224903, 2016; in the data active = normalised signal below about 0.5
# Target sequence (O95931 whole entry, looked up): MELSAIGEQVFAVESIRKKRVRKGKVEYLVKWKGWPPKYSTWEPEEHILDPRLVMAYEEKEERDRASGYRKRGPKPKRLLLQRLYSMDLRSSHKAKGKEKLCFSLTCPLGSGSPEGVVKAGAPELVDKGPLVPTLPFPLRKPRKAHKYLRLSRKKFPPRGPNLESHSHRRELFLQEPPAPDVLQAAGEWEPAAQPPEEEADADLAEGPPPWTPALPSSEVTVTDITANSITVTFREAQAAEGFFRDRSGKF
# Numbers without * were called inactive.
SMILES,CBX7 inh
COc1ccccc1N1CCN(C(c2cccs2)C(C)NC(=O)c2cccc(F)c2)CC1 (stereo unspecified),0.96
CCc1cc(-c2[nH]ncc2Oc2ccccc2)c(O)cc1OC,0.66
COC(=O)c1c[nH]n2c(NC3CCCCC3)c(-c3cccc(Br)c3)nc12,0.52
O=C1CN(C(=O)COc2ccccc2)C(c2ccccc2)c2cc(F)ccc2N1 (stereo unspecified),1
Clc1ccc(C(c2nnnn2-c2ccccc2)N2CCOCC2)cc1 (stereo unspecified),1
Cc1nnc(NC(=O)c2ccc(S(=O)(=O)N(C)C)cc2)o1,0.012*
COc1ccc(OCC(O)CN2CCCCCC2)cc1 (stereo unspecified),0.74
COc1cccc(NC2c3ccccc3C(=O)N2c2cccnc2)c1 (stereo unspecified),1
CCOc1ccc(-c2nnc(Nc3ccc(O)cc3)c3ccccc23)cc1,1
COc1ccc(-c2cc3nc(C)c(CCC(=O)NCc4ccc(C)cc4)c(C)n3n2)c(OC)c1,1.1
COCCN1Cc2cccc(C(=O)NCc3ccc(F)cc3)c2C1=O,1
O=C(Cn1nc(-c2ccccc2)ccc1=O)NCCCN1CCCCCC1,1
Cc1ccn2c(=O)c(C(=O)Nc3ccc(C)c(Cl)c3)cnc2c1,1
COc1ccc(C(=O)c2cn(Cc3ccc(F)cc3)c3ccccc3c2=O)cc1,0.74
CCc1ccc(OCC(=O)Nc2c(C(=O)c3ccc(C)cc3)oc3ccccc23)cc1,1.1
CCOc1ccc2nc(N3CCCC(C(=O)Nc4c(C)cccc4C)C3)sc2c1 (stereo unspecified),1.3
N#Cc1nc(COc2ccccc2F)oc1N1CCN(c2ccccc2)CC1,0.48*
CC1(C)Cc2ccccc2-c2nnc(-c3cccnc3)n21,0.99
O=C(CC(C(=O)N1CCc2ccccc21)n1ccnc1)NC(c1ccccc1)c1ccccc1 (stereo unspecified),0.45*
CCCCCC1CCC(c2ccc(-c3nc(-c4ccncc4)no3)cc2)CC1 (stereo unspecified),1
COc1cccc(Nc2nc(-c3ccc(F)cc3)cs2)c1,0.47*
CCOc1ccc(C2C(C(=O)Nc3ccccn3)=C(C)NC3=C2C(=O)CCC3)cc1 (stereo unspecified),1
COc1cc(Nc2nc(-c3cc(C)ccc3C)cs2)c(OC)cc1Cl,0.69
O=C(O)CCC(=O)N1CCc2cc(S(=O)(=O)NCCCc3ccccc3)ccc21,0.87
N#Cc1nc(COc2ccccc2F)oc1N1CCCCCC1,0.56
SMILES,CBX7 inh
O=C(c1cccc(NC2=NC3CS(=O)(=O)CC3S2)c1)N1CCN(C2CCCCC2)CC1 (stereo unspecified),1.1
CCOc1ccc(-n2c(-c3ccccc3F)nc3c(cnn3-c3ccccc3)c2=O)cc1,0.54
CCc1ccc(NS(=O)(=O)c2ccc3[nH]cc(C(=O)N(C)CCC#N)c(=O)c3c2)cc1,0.99
COc1cc(OC)cc(-c2nc3nc(C)c(CCC(=O)NCc4ccc(C)cc4)c(C)n3n2)c1,0.9
CCCC(=O)NC(c1ccc(C)cc1)c1cc(Cl)c2cccnc2c1O (stereo unspecified),0.72
CCOC(=O)N1CCN(C(=O)C2CCN(C(=O)c3cc4sccc4n3CC)CC2)CC1,0.92
Cc1cc(C)n(-c2nc3ccccc3nc2Nc2ccc3c(c2)OCCO3)n1,1.9
Cc1ccc2[nH]c(C)c(CN3CCCCC3C)c(=O)c2c1 (stereo unspecified),1.1
O=C1Nc2ccccc2Oc2cc([N+](=O)[O-])cc(Oc3cccc(Cl)c3Cl)c21,0.48*
Oc1c(Br)cc(CN2CCCCC2)c2cccnc12,0.0057*
CCOc1ccc(CN(C)CCc2ccccn2)cc1,0.47*
COc1ccc(CNc2cc(C)nc3c(-c4ccc(OC)c(OC)c4)c(C)nn23)cc1,0.92
COc1ccc(-n2c(C)nc3cc(C(=O)NCc4ccc(F)cc4)ccc32)cc1,1
COc1ccc(-c2noc(CCC(=O)NCCCOC(C)C)n2)cc1,0.89
COc1ccccc1-n1cnc2cc(NCc3ccc(C(C)C)cc3)ccc21,0.2*
O=C(NCc1ccc(F)cc1)c1cc(-c2ccc(O)cc2)on1,1
COC(=O)CC1Oc2ccc(Cl)cc2NC1=O (stereo unspecified),0.96
C=CCc1ccccc1OCC(O)CN1CCN(c2ccccc2)CC1 (stereo unspecified),0.76
O=C(CCN1C(=O)COc2ccccc21)N1CCOCC1,1.1
CCc1nnc(NC(=O)c2ccc(S(=O)(=O)N(C)c3ccccc3)cc2)o1,0.68
Cc1cccc(Nc2nc(-c3c(C)nc4ccccn34)cs2)c1,1
CCc1ccc2c(c1)c(=O)c(S(=O)(=O)c1ccc(F)cc1)cn2CC(=O)Nc1cccc(Cl)c1,0.89
CCn1cc(C(=O)Nc2cccc(OC)c2)c(=O)c2ccc(C)nc21,1.1
Cc1ccc(S(=O)(=O)N2CCN(c3ccc4nnc(-c5ccccc5)n4n3)CC2)cc1,0.7
COC(=O)c1c[nH]n2c(NC3CCCC3)c(-c3ccc(OC)cc3)nc12,0.11*
SMILES,CBX7 inh
Cc1ccc(/C=C/c2nc(-c3c(F)cccc3F)no2)cc1,1.6
CCCCn1c(=N)n(CC(O)COc2cccc(C)c2)c2ccccc21 (stereo unspecified),0.65
Cc1cc(C)n2c(Nc3ccccc3C)c(-c3ccccn3)nc2n1,1.1
C=CCn1c(SCC(=O)Nc2ccc(Br)cc2)nnc1-c1cccnc1,1
CCCCNC(=O)CCN1N=C(c2ccc(CC)cc2)CCC1=O,1
Cc1cc(C)cc(NC(=O)c2c(-c3ccccc3Cl)noc2C)c1,0.95
O=C(CNC1CCCCC1)Nc1c2c(nc3c1CCC3)CCC2,0.57
Cc1ccn(-c2ccc3cc(-c4ccccc4)c(=O)oc3c2)n1,0.83
Cc1nc(SCC(=O)c2ccc3c(c2)OCCO3)c2cc(-c3ccccc3)sc2n1,1
Cc1ccc(C)c(-c2[nH]c(-c3ccc(C(=O)O)cc3)nc2-c2ccccc2)c1,0.84
CCN(CC)S(=O)(=O)c1ccc2c(c1)CCN2C(=O)C1CCC1,1
COCCCNC(=O)c1ccc2c(c1)NC(=O)C1CCCN21 (stereo unspecified),1
Cn1cnnc1SCC(=O)Nc1nn(-c2ccccc2)nc1C(N)=O,0.97
Cc1ccc(-n2cc(-c3ccc4c(c3)OCO4)nc2SCC(=O)Nc2cc(C)cc(C)c2)cc1,0.49*
COc1ccc(NC(=O)CCC(=O)Nc2ccc3nc(N4CCOCC4)cc(C)c3c2)cc1OC,1
CCOc1ccccc1NS(=O)(=O)c1cnc[nH]1,1.1
CCOc1cc(O)c(-c2n[nH]c(C)c2Oc2ccccc2)cc1CC,0.75
COc1ccccc1-c1c(C)nn2c(NCC3CCCO3)cc(C)nc12 (stereo unspecified),1.1
COc1ccc(-c2nnc(NC(=O)c3ccc(S(=O)(=O)N(C)C)cc3)o2)c(OC)c1,0.58
COc1ccc(Nc2c(-c3ccccn3)nc3cc(C)ccn23)cc1,0*
COC(=O)c1c[nH]n2c(=O)c(Cc3ccccc3C)c(C)nc12,1.1
CC1CC(O)CN(C)C1C (stereo unspecified),1
COc1ccc(CCNC(=O)c2cc(Nc3ccccc3C)nc3ccccc23)cc1OC,1.1
COCCNC(=O)c1nc(-c2ccc(OC)cc2)oc1C,0.97

# High-throughput results from PubChem BioAssay.
